PubChem BioAssay (NCATS)
Results filed as inconclusive are left out. Activity calls are given as the source filed them. Unless noted, calls follow the shape of the dose curve; as a rule, active = well fitted curve in the direction sought with a large enough effect; inconclusive = small, poorly fitted or top-dose-only effect, or another doubt; inactive = no such curve, though single readings can be large; an effect the other way counts as inactive or inconclusive.

Columns and labels:
[1] = test system: HIV-1 nucleocapsid protein NCp7 (binding to TG oligonucleotide); experiment: HIV Nucleocapsid (AID 346; call rule not given here;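 also: potency is read from the fitted curve at half-maximal effect; potency is for inhibitors that block NC binding and lower polarization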); conditions: HIV-1 NC / fluorescein-TGTGTGTG probe, fluorescence polarization
Method in brief: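 Reagents dispensed (10 nM TG4xF, 100 nM HIV-1 NC), plates spun, compounds pin-transferred, then incubated 1 hr at room temperature before FP imaging. Buffer: Hepes pH 7.5, 250mM NaCl, 1uM ZnCl2, 100 uM TCEP, 5 mM 2-mercaptoethanol.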

[2] = target: Lysosomal acid glucosylceramidase (Homo sapiens) (UniProt P04062); experiment: Glucocerebrosidase-p2 (AID 348; in the data active = potency below about 10 µM; also: potency is read from the fitted curve at half-maximal effect); conditions: purified GBA, blue fluorogenic substrate, 40 min
Sequence of Lysosomal acid glucosylceramidase (Homo sapiens) (P04062 whole entry, looked up): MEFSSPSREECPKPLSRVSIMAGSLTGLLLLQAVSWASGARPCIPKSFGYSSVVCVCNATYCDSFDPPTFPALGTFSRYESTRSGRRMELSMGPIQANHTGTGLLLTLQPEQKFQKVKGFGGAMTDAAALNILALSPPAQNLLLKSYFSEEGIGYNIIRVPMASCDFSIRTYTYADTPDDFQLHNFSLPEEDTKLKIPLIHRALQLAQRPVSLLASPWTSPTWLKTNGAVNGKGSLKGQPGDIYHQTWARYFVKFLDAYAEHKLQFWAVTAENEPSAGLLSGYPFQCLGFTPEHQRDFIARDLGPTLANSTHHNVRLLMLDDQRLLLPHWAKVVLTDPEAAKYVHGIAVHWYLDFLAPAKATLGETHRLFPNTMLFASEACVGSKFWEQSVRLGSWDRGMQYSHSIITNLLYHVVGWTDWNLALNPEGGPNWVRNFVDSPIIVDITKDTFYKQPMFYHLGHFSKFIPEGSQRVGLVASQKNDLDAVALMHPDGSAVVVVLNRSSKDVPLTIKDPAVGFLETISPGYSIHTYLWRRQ
Method in brief: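 Compounds titrated from 0.6 nM upwards against 0.2 nM enzyme in pH 5.9 citric acid/KH2PO4, taurocholate, tween-20; blue fluorogenic substrate 80 uM, 40 min room temperature, stopped and read Ex 365/Em 440 for AC50.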

[3] = AP1 Signaling Pathway (AID 357; active = well fitted curve in either direction with a large enough effect, not every such curve was filed as active; also: % is scaled to controls: 0 for no effect and ±100 for the full control effect)
Method in brief: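 AP-1-bla ME-180 cells with beta-lactamase reporter under AP-1 response element, stimulated with EC50 EGF; compounds titrated, 5 hours at 37 degrees Celsius. CCF4 read at 460/530 nm ratio; positive and negative modulators judged by AC50.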

[4] = target: Cytochrome P450 1A2 (Homo sapiens) (UniProt P05177); experiment: p450-cyp1a2 (AID 410; calls by dose curve; also: potency is read from the fitted curve at half-maximal effect;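 as to activity change, negative = inhibition: -100% = full effect of reference inhibitor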)
Sequence of Cytochrome P450 1A2 (Homo sapiens) (P05177 whole entry, looked up): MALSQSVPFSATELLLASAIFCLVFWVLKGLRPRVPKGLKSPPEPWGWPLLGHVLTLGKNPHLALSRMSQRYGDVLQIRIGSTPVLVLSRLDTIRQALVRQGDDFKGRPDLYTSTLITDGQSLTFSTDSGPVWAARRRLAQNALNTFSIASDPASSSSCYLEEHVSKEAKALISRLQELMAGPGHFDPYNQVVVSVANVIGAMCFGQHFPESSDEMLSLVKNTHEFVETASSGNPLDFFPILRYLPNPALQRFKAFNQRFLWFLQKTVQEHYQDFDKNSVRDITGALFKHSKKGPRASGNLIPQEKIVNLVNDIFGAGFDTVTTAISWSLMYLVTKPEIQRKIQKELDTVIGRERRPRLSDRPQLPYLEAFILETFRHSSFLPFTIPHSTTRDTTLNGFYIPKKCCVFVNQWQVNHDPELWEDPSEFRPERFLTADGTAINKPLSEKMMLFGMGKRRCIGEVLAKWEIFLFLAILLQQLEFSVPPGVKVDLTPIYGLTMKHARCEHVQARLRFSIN
Method in brief: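 Inhibition was calculated relative to 57 uM furafylline (full inhibition). The reaction used human CYP1A2 at 20nM with Luciferin-ME at its Km, 100uM, driven by an NADPH-regenerating system for 60 min at room temperature.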

[5] = Stat Signaling Pathway (AID 446; active = well fitted curve in either direction with a large enough effect, not every such curve was filed as active;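 also: ME-180 cervical cancer cells given 40 pM IL-6 alongside compound; SIE-controlled beta-lactamase reporter measured as 460/530 nm FRET emission ratio; % is scaled to controls: 0 for no effect and ±100 for the full control effect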)
Method in brief: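 ME-180 SIE-bla cells; overnight plating; cpd + IL-6 40 pM, 5 h, 37 C; LiveBLAzer 2.5 h RT; 460/530 nm emission ratio. Normalized to 300 pM IL-6 and 125 nM JAK inhibitor controls.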

[6] = target: Glucocorticoid receptor (Homo sapiens) (UniProt P04150); experiment: GR-EFC Redistribution (AID 451; calls by dose curve; also: potency is read from the fitted curve at half-maximal effect); conditions: CHO-K1 GR-EFC translocation, beta-gal luminescence, 2 h
Sequence of Glucocorticoid receptor (Homo sapiens) (P04150 whole entry, looked up, the tested form may be a part): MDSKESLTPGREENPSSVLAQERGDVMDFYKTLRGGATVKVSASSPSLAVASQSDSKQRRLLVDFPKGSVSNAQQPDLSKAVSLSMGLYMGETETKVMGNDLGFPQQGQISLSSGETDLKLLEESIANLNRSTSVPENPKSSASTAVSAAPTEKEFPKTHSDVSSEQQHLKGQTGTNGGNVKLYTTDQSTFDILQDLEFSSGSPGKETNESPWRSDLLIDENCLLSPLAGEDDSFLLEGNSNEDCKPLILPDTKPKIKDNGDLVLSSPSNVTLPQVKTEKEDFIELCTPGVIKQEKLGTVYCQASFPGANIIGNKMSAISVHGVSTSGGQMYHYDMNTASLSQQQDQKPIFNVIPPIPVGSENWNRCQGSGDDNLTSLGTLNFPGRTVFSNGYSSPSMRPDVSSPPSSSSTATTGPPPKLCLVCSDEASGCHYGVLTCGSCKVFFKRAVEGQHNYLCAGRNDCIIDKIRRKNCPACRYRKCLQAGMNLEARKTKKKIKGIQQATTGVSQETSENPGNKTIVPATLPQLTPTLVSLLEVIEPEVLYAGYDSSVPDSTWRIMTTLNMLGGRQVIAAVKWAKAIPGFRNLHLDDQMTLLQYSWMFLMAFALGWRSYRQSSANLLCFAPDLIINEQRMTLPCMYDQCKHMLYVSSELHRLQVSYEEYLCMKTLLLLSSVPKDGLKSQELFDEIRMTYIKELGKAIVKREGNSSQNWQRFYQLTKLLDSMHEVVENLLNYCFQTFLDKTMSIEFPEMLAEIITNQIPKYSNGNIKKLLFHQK
Method in brief: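 Translocation of GR-ED fusion to nuclear EA restores b-gal, read by luminescence after 1 h room-temperature detection. Engineered CHO-K1 biosensor cells, 1,000/well, exposed 2 h at 37 C to titrations up to 46 uM final.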

[7] = target: 3',5'-cyclic-AMP phosphodiesterase 4B (Homo sapiens) (UniProt Q07343); experiment: qHTS Assay for Inhibitors of PDE-IV (AID 607; active = well fitted activation curve with a large enough effect in the main read-out, with a control signal flat, not every such curve was filed as active; also: % of control where 0% means no effect)
Sequence of 3',5'-cyclic-AMP phosphodiesterase 4B (Homo sapiens) (Q07343 whole entry, looked up): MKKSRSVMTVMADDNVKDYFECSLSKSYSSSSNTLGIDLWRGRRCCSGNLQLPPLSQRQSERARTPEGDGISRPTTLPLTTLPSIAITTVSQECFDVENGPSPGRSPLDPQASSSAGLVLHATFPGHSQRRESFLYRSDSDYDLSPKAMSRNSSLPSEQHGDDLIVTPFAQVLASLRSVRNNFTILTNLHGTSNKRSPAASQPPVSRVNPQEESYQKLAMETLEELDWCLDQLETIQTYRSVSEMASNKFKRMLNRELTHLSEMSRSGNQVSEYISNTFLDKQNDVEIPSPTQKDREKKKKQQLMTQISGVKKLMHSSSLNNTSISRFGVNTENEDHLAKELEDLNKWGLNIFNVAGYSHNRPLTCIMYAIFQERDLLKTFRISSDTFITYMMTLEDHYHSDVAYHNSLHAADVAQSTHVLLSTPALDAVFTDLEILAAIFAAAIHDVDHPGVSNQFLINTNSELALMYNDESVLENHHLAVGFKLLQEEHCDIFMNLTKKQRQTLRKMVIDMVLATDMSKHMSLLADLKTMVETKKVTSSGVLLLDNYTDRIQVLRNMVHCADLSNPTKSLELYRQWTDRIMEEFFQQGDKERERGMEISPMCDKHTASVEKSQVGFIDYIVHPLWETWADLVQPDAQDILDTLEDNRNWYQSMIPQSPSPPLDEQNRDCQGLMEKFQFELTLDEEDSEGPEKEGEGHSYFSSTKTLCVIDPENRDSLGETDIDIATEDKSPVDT
Method in brief: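 ACTOne HEK293 cells carry a modified cAMP-gated CNG channel and express endogenous PDE4; plated 1000 cells/well, compounds up to 22.9 uM final. Membrane-potential dye fluorescence (ex 535/em 590) was read; parental cells received 10 uM forskolin + 100 uM RO 20-1724.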

[8] = target: Cytochrome P450 3A4 (Homo sapiens) (UniProt P08684); experiment: qHTS Assay for Activators of Cytochrome P450 3A4 (AID 885); also: nearly all actives have a fitted effect of over 65% in size; also: potency is read from the fitted curve at half-maximal effect
Sequence of Cytochrome P450 3A4 (Homo sapiens) (P08684 whole entry, looked up): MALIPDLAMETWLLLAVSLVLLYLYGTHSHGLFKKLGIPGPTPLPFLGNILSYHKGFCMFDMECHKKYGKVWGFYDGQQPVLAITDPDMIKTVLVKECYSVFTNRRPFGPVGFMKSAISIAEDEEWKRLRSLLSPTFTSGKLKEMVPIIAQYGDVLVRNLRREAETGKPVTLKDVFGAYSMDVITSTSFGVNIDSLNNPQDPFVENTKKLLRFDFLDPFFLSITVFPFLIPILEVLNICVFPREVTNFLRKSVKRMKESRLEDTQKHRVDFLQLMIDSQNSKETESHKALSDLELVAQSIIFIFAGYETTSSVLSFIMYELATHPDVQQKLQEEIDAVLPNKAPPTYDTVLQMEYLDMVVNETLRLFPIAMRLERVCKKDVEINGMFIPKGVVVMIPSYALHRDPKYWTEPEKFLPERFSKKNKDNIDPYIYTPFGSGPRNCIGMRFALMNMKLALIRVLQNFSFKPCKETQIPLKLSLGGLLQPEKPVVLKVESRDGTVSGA
Method in brief: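 20nM CYP3A4 + 25uM Luciferin-PPXE (=KM), 200mM KPO4; cpd 10 min RT; NADPH regen, 60 min RT; stop w/ detection buffer, 20 min; luminescence. Normalized to 57 uM ketoconazole.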

[9] = Primary qHTS for small molecule stabilizers of the endoplasmic reticulum resident proteome: Secreted ER Calcium Modulated Protein (SERCaMP) assay (AID 1508630); also: % is scaled to controls: 0 for no effect and ±100 for the full control effect
Method in brief: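 GLuc-SERCaMP-expressing SH-SY5Y cells, pretreated 16 h with compound, are challenged with thapsigargin to empty ER calcium stores; after 4 h, coelenterazine is added directly to the medium and luminescence is imaged.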

[10] = target: Mitogen-activated protein kinase 10 (Mus musculus) (UniProt Q61831); experiment: JNK3 AlphaScreen Assay (AID 530; active = well fitted curve in either direction with a large enough effect, not every such curve was filed as active;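 also: kinase came from lysate of stimulated human HepG2 cells; signal reports phosphorylation of biotinylated GST-cJun 1-79 at Ser73 with 10 µM ATP; % is scaled to controls: 0 for no effect and ±100 for the full control effect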)
Method in brief: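 Room-temperature AlphaScreen kinase assay; pre-activated HepG2 lysate as JNK3 source, biotin-GST-cJun(1-79) substrate, 10 uM ATP, compound 15 min preincubation.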

[11] = target: Cytochrome P450 2D6 (Homo sapiens) (UniProt P10635); experiment: qHTS Assay for Inhibitors and Substrates of Cytochrome P450 2D6 (AID 891); also: potency is read from the fitted curve at half-maximal effect; nearly all actives have a fitted effect of over 60% in size
Sequence of Cytochrome P450 2D6 (Homo sapiens) (P10635 whole entry, looked up): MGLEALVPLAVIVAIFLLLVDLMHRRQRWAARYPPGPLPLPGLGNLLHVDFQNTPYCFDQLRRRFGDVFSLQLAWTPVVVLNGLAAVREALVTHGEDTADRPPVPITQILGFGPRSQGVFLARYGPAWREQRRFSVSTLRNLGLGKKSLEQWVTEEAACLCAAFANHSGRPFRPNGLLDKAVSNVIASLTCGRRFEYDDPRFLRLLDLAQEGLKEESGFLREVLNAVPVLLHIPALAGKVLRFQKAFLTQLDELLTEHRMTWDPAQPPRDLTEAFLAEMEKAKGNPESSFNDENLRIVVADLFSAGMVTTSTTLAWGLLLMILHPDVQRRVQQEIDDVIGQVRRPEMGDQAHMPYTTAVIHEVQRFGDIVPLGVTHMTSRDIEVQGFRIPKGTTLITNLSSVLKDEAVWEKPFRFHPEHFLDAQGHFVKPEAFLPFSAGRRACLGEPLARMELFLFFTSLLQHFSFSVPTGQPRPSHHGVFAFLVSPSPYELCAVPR
Method in brief: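 Human CYP2D6 (5 nM) with 30 uM Luciferin-ME EGE (at Km) in 100 mM KPO4, compound preincubated 10 min, then NADPH regeneration system for 60 min at room temperature. Luciferin read by luminescence; normalized to 1.43 uM quinidine.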

[12] = qHTS Assay for Lipid Storage Modulators (AID 1519; calls by dose curve); conditions: Drosophila S3 cells, BODIPY lipid droplet/cell ratio, laser cytometry, cells loaded with oleic acid; for activity change, negative = inhibition: at 57.5 µM (top of the series)
Method in brief: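 Cells seeded at 5,000 per well were treated with compounds over a concentration series and loaded with oleic acid (400 uM, as added). Lipid droplet fluorescence (488 nm excitation, 500-530 nm channel) was read by laser-scanning cytometry and normalized to 20 uM Triacsin C.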

[13] = NFAT Signaling Pathway (AID 444; active = well fitted curve in either direction with a large enough effect, not every such curve was filed as active); conditions: Jurkat NFAT-bla M1, carbachol, beta-lactamase ratio, 5 h; at 7.69 µM (top of the series)
Method in brief: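 Read-out: CCF4 FRET ratio (460 nm/530 nm) after 1 h RT dye loading, used for %activity and AC50 from titration series. Cells: Jurkat NFAT-β-lactamase/M1 line, treated with compound plus 1 uM carbachol for 5 h, 37 °C.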

[14] = Confirmation and Secondary Assay for Modulators of Hemoglobin Beta Chain Splicing at IVS2 654 locus (AID 910);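 also: HeLa cells stably carrying EGFP split by mutant beta-globin IVS2-654 intron; per-well total GFP intensity by laser scanning cytometry after 2-day treatment; % of control where 0% means no effect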
Method in brief: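 Readout: per-well total peak green fluorescence (488 nm ex, 500–520 nm em) from objects 5–250 µm, reflecting correct splicing of an EGFP-654 reporter. Compounds were applied for 2 days at 37 °C to overnight-plated HeLa EGFP-654 cells; controls were DMSO and 500 nM IVS2-654 PNA.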

[15] = Confirmation and Secondary Assay for Modulators of Hemoglobin Beta Chain Splicing at IVS2 705 locus (AID 930);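 also: HeLa cells stably expressing the EGFP-705 splicing reporter; GFP fluorescence per well restored by corrected splicing of the IVS2-705 intron in EGFP; % of control where 0% means no effect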
Method in brief: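 HeLa EGFP-705 reporter; 500 cells/well, o/n 37C 5% CO2; cpd 2 d; 488 ex/500-520 em laser scan; total peak GFP intensity/well. Ref: 500 nM […] antisense PNA.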

[16] = target: Ubiquitin carboxyl-terminal hydrolase 1 (Homo sapiens) (UniProt O94782); experiment: Inhibitors of USP1/UAF1: Pilot qHTS (AID 504865);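 also: rhodamine fluorescence freed from ubiquitin-rhodamine substrate followed over time; top concentration of the series differs between compounds; % is scaled to controls: 0 for no effect and ±100 for the full control effect; nearly all actives have a fitted effect of over 35% in size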
Sequence of Ubiquitin carboxyl-terminal hydrolase 1 (Homo sapiens) (O94782 whole entry, looked up): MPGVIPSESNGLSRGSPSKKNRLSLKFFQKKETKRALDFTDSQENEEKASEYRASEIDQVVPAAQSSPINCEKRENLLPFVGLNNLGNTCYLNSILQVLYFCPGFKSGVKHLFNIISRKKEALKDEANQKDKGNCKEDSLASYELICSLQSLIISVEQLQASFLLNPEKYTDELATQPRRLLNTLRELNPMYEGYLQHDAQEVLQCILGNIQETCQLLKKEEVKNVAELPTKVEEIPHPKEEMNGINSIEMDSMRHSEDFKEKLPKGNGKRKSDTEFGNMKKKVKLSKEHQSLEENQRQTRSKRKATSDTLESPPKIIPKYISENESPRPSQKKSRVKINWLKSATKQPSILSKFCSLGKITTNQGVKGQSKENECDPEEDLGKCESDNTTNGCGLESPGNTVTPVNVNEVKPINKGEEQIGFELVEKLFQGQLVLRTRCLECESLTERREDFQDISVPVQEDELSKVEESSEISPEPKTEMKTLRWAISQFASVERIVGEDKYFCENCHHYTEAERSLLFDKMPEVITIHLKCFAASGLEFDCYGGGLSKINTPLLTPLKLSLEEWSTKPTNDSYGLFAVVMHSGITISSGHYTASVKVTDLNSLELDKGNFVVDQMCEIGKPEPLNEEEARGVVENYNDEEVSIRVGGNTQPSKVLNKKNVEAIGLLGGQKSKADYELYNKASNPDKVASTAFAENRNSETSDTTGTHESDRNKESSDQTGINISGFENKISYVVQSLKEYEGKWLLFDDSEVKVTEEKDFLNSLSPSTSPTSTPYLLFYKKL
Method in brief: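 In 50mM HEPES pH 7.8 containing 0.5mM EDTA, 1mM TCEP, 0.1 mg/ml BSA and 0.01% Tween-20, 1nM USP1/UAF1 is exposed to compound for 15 min, then Ub-Rho (150nM final) is added and fluorescence is read over time.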

[17] = measured here: cell count channel max response
[18] = measured here: lipid channel max response

O=C(Nc1ccccc1)N1CCCC2(CCN(C(=O)Oc3ccccc3)CC2)C1
inactive: Potency [1] > 20 µM | Potency [2] > 11.4 µM | outcome [3] | outcome [5] | Potency [6] > 46 µM | Potency [7] | Potency [8] | outcome [9]
active: Potency [4] 25.1 µM

O=C(c1ccncc1)N1CCC2(CC1)CN(Cc1ccccc1)C2
inactive: Potency [1] > 20 µM | outcome [3] | Potency [4] | Potency [6] > 46 µM | outcome [10] | Potency [7] | Potency [8] | outcome [9]
active: Potency [11] 6.31 µM

CC(C)NC(=O)N1CCCC2(CCN(C(=O)Oc3ccccc3)CC2)C1
inactive: outcome [3] | outcome [5] | Potency [6] > 46 µM | outcome [10] | Potency [8] | activity change, negative = inhibition [12] 6.21% | outcome [9]
27.7%: max response [12, 17]
29.9%: max response [12, 18]
active: Potency [4] 12.6 µM

O=C(Oc1ccccc1)N1CCC2(CC1)CN(C(c1ccccc1)c1ccccc1)C2
-3.18%: max response [12, 17]
active: Potency [8] 6.31 µM | Potency [11] 7.94 µM
-5.43%: max response [12, 18]
inactive: outcome [3] | Potency [4] | activity change, negative = inhibition [13] -29.6% | outcome [5] | Potency [6] > 46 µM | outcome [10] | activity change, negative = inhibition [12] -5.67% | outcome [9]

CC(C)CN1CCC2(CC1)CCN(C(=O)Oc1ccccc1)CC2
inactive: outcome [3] | outcome [5] | Potency [6] > 46 µM | outcome [10] | activity change, negative = inhibition [12] 3.6% | outcome [9]
1.23%: max response [12, 18]
-4.31%: max response [12, 17]

COc1ccc(NC(=O)N2CC[C@@]3(CCCN(C(=O)Oc4ccccc4)C3)C2)cc1
inactive: Potency [1] > 20 µM | outcome [3] | activity change, negative = inhibition [13] 4.32% | outcome [5] | Potency [6] > 46 µM | outcome [10] | Potency [7] | Potency [8] | outcome [9]
active: Potency [11] 6.31 µM

O=C(Oc1ccccc1)N1CCC2(CCCN(Cc3nccs3)C2)CC1
inactive: Potency [1] > 20 µM | Potency [2] > 11.4 µM | outcome [3] | Potency [4] | outcome [5] | Potency [6] > 46 µM | outcome [10] | Potency [7] | Potency [8] | outcome [9]
active: Potency [11] 5.01 µM

O=C(c1csnn1)N1CCC2(CC1)CN(Cc1ccncc1)C2
6.9%: max response [12, 17]
14.2%: max response [12, 18]
active: Potency [4] 10 µM
inactive: Potency [2] > 11.4 µM | outcome [3] | outcome [5] | Potency [6] > 46 µM | outcome [10] | Potency [7] | Potency [8] | activity change, negative = inhibition [12] 4.72% | outcome [9]

CN1CCCCC1c1ccc(-c2cccnc2)nc1 (centres undefined)
12.4%: max response [12, 17]
inactive: Potency [8] | Potency [14] | Potency [15] | activity change, negative = inhibition [12] 6.38% | Potency [16] | outcome [9]
21.9%: max response [12, 18]
